Reference: PubChem BioAssay (EPA / NIEHS)
Calls of active or inactive are those of the source. How the source made its calls: active means hit-call score of the fitted dose curve at least 0.9, where 1 is the maximum; inactive means score below 0.9.

How the values were obtained:
[1] = ATG_PBREM_CIS: Attagene CIS-FACTORIAL HepG2 Assay for human Phenobarbital-responsive Enhancer Module (PBREM) (AID 2282955); details: HepG2 PBREM cis-reporter, Attagene multiplexed transcription; actives raise or lower the signal
How it was run: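 HepG2 cells transiently transfected with multiple cis-regulated reporter units measure endogenous transcription factor activity; 24 h compound exposure. Reporter mRNA quantified by RT-PCR, fluorescent labelling, HpaI digestion and capillary electrophoresis; bidirectional fit versus DMSO.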

[2] = target: Paired box protein Pax-6 (Homo sapiens) (UniProt P26367); experiment: ATG_Pax6_CIS: Attagene CIS-FACTORIAL HepG2 Assay for human Paired Box 6 (PAX6) (AID 2282956); details: HepG2 CIS-FACTORIAL PAX6 reporter transcription, RNA readout; actives raise or lower the signal
How it was run: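 Values derive from bidirectional curve fitting of reporter mRNA signal relative to DMSO. HepG2 cells bearing transfected cis-regulated MRTUs were exposed for 24 h; transcripts were read by RT-PCR and capillary electrophoresis.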

[3] = ATG_PXRE_CIS: Attagene CIS-FACTORIAL HepG2 Assay for human Pregnane X Receptor Element (PXRE) (AID 2282957); details: HepG2 Attagene CIS-FACTORIAL PXRE reporter, mRNA; actives raise or lower the signal
How it was run: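 Fluorescent capillary electrophoresis of amplified reporter cDNA gave the signal, collected 24 h after dosing HepG2 cells that held transfected cis-element reporter constructs.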

[4] = ATG_RORE_CIS: Attagene CIS-FACTORIAL HepG2 Assay for human RAR-related Orphan Receptor Element (RORE) (AID 2282959); details: HepG2 Attagene cis-factorial RORE reporter, mRNA; actives raise or lower the signal
How it was run: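 HepG2 cells carrying transiently transfected cis-regulated reporter units; RORE-driven reporter mRNA quantified 24 h post-dosing by RT-PCR, 6-FAM primer extension, HpaI digestion and capillary electrophoresis. Bidirectional fit versus DMSO.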

[5] = ATG_Sox_CIS: Attagene CIS-FACTORIAL HepG2 Assay for human SRY-box transcription factor (SOX) (AID 2282960); details: HepG2 Attagene cis-factorial SOX reporter, mRNA; actives raise or lower the signal
How it was run: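 HepG2 cells transiently transfected with multiple cis-regulated reporter units, then dosed for 24 h. Reporter mRNA quantified by RT-PCR, fluorescent labelling, HpaI digestion and capillary electrophoresis; bidirectional fit versus DMSO.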

[6] = target: Transcription factor Sp1 (Homo sapiens) (UniProt P08047); experiment: ATG_Sp1_CIS: Attagene CIS-FACTORIAL HepG2 Assay for human Specificity Protein 1 (Sp1) (AID 2282961); details: HepG2 Sp1 cis-reporter transcription, actives raise or lower the signal
How it was run: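 HepG2 cells transiently transfected with multiplexed cis-regulated reporter constructs, chemical exposure 24 h. Reporter mRNA quantified by RT-PCR with capillary electrophoresis; bidirectional fit relative to DMSO.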

[7] = ATG_SREBP_CIS: Attagene CIS-FACTORIAL HepG2 Assay for human Sterol Regulatory Element Binding (SREBP) (AID 2282962); details: HepG2 Attagene cis-factorial SREBP reporter, mRNA; actives raise or lower the signal
How it was run: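 Values derive from bidirectional curve fitting with DMSO as baseline. The underlying measurement is reporter mRNA from cis-element-regulated units in transiently transfected HepG2, quantified by RT-PCR and capillary electrophoresis after 24 h exposure.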

[8] = target: Signal transducer and activator of transcription 3 (Homo sapiens) (UniProt P40763); experiment: ATG_STAT3_CIS: Attagene CIS-FACTORIAL HepG2 Assay for human Signal Transducer and Activator of Transcription 3 (STAT3) (AID 2282963); details: HepG2, Attagene cis-factorial STAT3 reporter transcription; actives raise or lower the signal
How it was run: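 HepG2, MRTU-transfected, 24 h dosing. RNA → RT → PCR → FAM label → HpaI → CE. Bidirectional fit vs DMSO.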

[9] = ATG_TA_CIS: Attagene CIS-FACTORIAL HepG2 Assay for human TA Basal Promoter (AID 2282964); details: HepG2 Attagene CIS-factorial TA basal promoter reporter; actives raise or lower the signal
How it was run: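 Transient MRTU transfection of HepG2 preceded 24 h compound exposure. Reporter mRNA levels were then read by RT-PCR with capillary electrophoresis, and this background-control endpoint was fitted bidirectionally to DMSO.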

[10] = ATG_PPRE_CIS: Attagene CIS-FACTORIAL HepG2 Assay for human Peroxisome Proliferator-activated Response Element (PPRE) (AID 2282958); details: HepG2 PPRE cis-element reporter, Attagene transcription factor profiling; actives raise or lower the signal
How it was run: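 HepG2 cells are transiently transfected with multiplexed cis-promoter reporter units to report endogenous PPAR activity. After 24 h dosing, reporter mRNA is read by RT-PCR and capillary electrophoresis. Fitting is bidirectional against DMSO.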

Measured: AC50

Sequence of Paired box protein Pax-6 (Homo sapiens) (P26367 whole entry, looked up): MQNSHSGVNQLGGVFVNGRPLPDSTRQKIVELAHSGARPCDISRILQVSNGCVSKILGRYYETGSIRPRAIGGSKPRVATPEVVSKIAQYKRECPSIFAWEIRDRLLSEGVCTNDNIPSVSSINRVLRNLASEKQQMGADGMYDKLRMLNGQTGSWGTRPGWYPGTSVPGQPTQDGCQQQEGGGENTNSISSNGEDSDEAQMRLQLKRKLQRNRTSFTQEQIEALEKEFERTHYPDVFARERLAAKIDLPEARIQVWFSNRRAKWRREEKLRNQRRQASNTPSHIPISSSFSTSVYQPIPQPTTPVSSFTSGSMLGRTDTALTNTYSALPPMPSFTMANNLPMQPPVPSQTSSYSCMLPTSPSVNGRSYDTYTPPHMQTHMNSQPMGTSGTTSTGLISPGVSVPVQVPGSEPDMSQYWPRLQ
Sequence of Transcription factor Sp1 (Homo sapiens) (P08047 whole entry, looked up): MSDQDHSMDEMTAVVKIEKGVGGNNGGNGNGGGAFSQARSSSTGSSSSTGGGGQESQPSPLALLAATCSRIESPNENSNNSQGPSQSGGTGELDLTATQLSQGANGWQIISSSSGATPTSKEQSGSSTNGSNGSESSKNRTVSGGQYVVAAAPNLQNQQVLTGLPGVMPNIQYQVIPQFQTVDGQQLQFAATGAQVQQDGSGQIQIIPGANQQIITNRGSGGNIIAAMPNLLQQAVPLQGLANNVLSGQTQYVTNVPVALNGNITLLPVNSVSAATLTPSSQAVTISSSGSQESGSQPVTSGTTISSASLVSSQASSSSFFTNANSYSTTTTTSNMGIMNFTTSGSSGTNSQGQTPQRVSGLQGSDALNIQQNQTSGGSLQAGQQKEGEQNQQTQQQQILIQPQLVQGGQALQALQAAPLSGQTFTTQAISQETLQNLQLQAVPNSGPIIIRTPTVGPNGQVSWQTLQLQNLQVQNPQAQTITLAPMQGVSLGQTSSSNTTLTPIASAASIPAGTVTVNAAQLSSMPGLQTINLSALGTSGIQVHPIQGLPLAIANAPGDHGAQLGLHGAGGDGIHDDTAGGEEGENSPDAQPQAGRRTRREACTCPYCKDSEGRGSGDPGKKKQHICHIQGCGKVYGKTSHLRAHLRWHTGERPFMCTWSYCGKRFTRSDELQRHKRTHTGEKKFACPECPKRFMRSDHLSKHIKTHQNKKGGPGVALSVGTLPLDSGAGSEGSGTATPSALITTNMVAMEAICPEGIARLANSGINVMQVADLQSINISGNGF
Sequence of Signal transducer and activator of transcription 3 (Homo sapiens) (P40763 whole entry, looked up): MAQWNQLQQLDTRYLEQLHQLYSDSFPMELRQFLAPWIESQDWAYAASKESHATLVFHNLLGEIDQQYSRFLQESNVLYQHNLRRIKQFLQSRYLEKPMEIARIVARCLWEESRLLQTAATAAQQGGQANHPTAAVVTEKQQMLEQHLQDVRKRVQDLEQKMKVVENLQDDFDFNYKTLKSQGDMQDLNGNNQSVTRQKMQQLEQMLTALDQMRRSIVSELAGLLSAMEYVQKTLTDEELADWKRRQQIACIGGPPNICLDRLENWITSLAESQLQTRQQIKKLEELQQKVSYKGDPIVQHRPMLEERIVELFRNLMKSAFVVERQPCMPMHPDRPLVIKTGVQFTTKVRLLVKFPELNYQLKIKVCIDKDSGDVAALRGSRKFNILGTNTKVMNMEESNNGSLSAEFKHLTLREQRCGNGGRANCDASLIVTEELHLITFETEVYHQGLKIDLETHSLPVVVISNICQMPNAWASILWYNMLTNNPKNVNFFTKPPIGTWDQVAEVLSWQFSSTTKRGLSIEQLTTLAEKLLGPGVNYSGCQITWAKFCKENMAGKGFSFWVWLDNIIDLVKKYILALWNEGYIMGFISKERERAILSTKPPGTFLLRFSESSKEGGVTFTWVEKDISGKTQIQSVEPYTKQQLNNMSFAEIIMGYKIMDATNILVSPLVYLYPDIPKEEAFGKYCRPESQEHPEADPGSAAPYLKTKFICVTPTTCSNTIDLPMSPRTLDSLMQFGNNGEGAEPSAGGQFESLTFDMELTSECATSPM

Cc1c(Cl)cccc1Cl
not listed: [10]
inactive: all other assays above

O=C(Oc1ccccc1)c1ccccc1O
not listed: [10]
inactive: all other assays above

CCCCCCCO
active: [3] 39.1 µM
not listed: [10]
inactive: all other assays above

COC(Cc1ccccc1)OC
not listed: [10]
inactive: all other assays above

CC(C)c1ccc2ncccc2c1
active: [3] 27.9 µM
not listed: [10]
inactive: all other assays above

CN(C)c1ccc2nc3ccc(=[N+](C)C)cc-3sc2c1
active: [3] 3.95 µM
not listed: [10]
inactive: all other assays above

NC(=O)Nc1ccccc1
not listed: [4] | [10]
inactive: all other assays above

COCC(=O)O
not listed: [1]
inactive: all other assays above

CCOC(=O)c1ccccc1C
not listed: [4] | [10]
inactive: all other assays above

CC(C)OC(=O)c1ccccc1
not listed: [4] | [5] | [10]
inactive: all other assays above

CC(=O)CC(=O)Nc1ccccc1C
not listed: [4] | [10]
inactive: all other assays above

CCCCC(=O)O
not listed: [4] | [10]
inactive: all other assays above

CCC(C)C(=O)OC (stereo not drawn)
not listed: [1]
inactive: all other assays above

O=C(O)C1CCC(C(=O)O)CC1 (stereo not drawn)
not listed: [4] | [10]
inactive: all other assays above

CCOC(=O)C1=NN(c2ccc(Cl)cc2Cl)C(C)(C(=O)OCC)C1 (stereo not drawn)
active: [3] 9.36 µM
not listed: [1]
inactive: all other assays above
